Results on six compounds are retold here after PubChem BioAssay.

Inconclusive results are not listed. Calls of active or inactive are those of the source.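 How the source made its calls, unless noted: active means viability at or below 27.92% in each of two runs, the all-compound median minus 4 SD; inconclusive means no clear call, values can overlap the other calls; inactive means the rest.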

Test [1] is described as follows: reducers of endogenous Her2 protein level, primary screen, SKBR3 breast tumor cells, AlphaScreen, ATP viability (AID 461;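 active means Her2 level under about 52% in both replicate screens, with viability over 70% of control, limit read from the data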;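 on Her2 level: lower value means less Her2 protein in the cells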;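 on viability: percent of carrier control wells set as 100% viability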). The note with it: 18-24 h, measured here: SKBR3 viability, ATP luminescence, at 10 µM. A general note: Alpha assays give light when donor and acceptor beads are brought close together.
For test [2], the target named is Receptor tyrosine-protein kinase erbB-2 (Homo sapiens) (UniProt P04626). The description is as above. The following applies: 18-24 h, at 10 µM, stronger effect = lower value.
Test [3] can be described thus: SK-BR-3 cell growth inhibitors, pilot screen, 24 h, human (AID 572;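 active means viability at or below 10% of carrier control in both of two separate runs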;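 further: compound exposure lasted between 18 and 24 h rather than exactly 24 h; 100% = carrier-treated control wells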). The following applies: SK-BR-3 viability, CellTiter-Glo luminescence, at 10 µM, stronger effect = lower value. (In general: Cellular ATP, detected with luciferase, serves as a proxy for viable cell number.)
Test [4] in a line: HUVEC growth inhibition – cell-based, human, primary screen (AID 575;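 active means viability at or below 30% in both replicate assays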;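 further: 100% = median of untreated cell wells with 0.1% DMSO on each plate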). The following applies: HUVEC proliferation, CellTiter-Glo luminescence, 72 h; at 10 µM; stronger effect = lower value.
The nature of test [5]: growth inhibitors of H69AR lung tumor, primary screen, human, duplicate replicates (AID 580;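 active means viability at or under a set limit in both replicates, limit being median viability minus 3 SD, cut at about 48% in these data, passing the limit was not always enough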;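 further: 100% = mean luminescence of untreated wells and 0% = no signal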). The note with it: H69AR lung tumor cells viability, ATP luminescence, 72 h; at 10 µM; stronger effect = lower value.
Test [6] can be described thus: reversal of MRP1-mediated doxorubicin resistance, pilot screen, H69AR cells, doxorubicin co-treatment (AID 601;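 active means viability loss from added drug above about 55%, and viability with drug at most 40%, in both replicates, limit read from the data, passing the limit was not always enough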). The note with it: CellTiter-Glo, 72 h, at 10 µM; for differential viability (reversal): stronger effect = higher value.
Test [7] is described as follows: 384-well plate pilot, post-Golgi transport modulator project, inhibition of yeast transport mutant growth (AID 636; in the data active means inhibition above about 31%). The following applies: absorbance 615 nm, about 18 h, stronger effect = higher value.
The nature of test [8]: growth suppression of yeast trafficking mutant, preliminary HTS, modulators of trafficking downstream of Golgi apparatus project, 1536-format plate, OD 615 nm (AID 637; in the data active means inhibition above about 30%). The following applies: yeast transport mutant growth, absorbance 615 nm, 18 h; stronger effect = higher value.
Test [9] in a line: OD615 S. cerevisiae growth inhibition, permissive medium, pilot counter-assay, permissive growth control for S. cerevisiae lifespan shortening project (AID 705;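 active means growth inhibition above 25% in both replicates, a cutoff set 3 SD above the mean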). The note with it: OD615, 24 h, at 10 µM, stronger effect = higher value.
Test [10] is described as follows: Restrictive medium S. cerevisiae growth inhibition, OD615, pilot screen of yeast lifespan reduction project, restrictive growth control (AID 706;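 active means growth inhibition above a set limit, 3 SD over mean compound inhibition, in both replicates, cut at about 43% in these data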;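 further: modified DeaD lifespan yeast strain shifted to restrictive glucose medium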). The following applies: OD615, 48 h, at 10 µM, stronger effect = higher value.
Test [11] is described as follows: viability gain of MRP-1-high H69AR cells under doxorubicin, pilot screen, MRP-1 activator project, CellTiter-Glo, duplicate (AID 807;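 active means viability increase at or above a cutoff of the median across tested compounds plus 3 SD, cut at about 8.5% in these data, passing the limit was not always enough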;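 further: compound pretreatment 18-22 h then 72 h combined with doxorubicin; 0% = doxorubicin alone and 100% = vehicle without doxorubicin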). The note with it: H69AR viability with doxorubicin, CellTiter-Glo luminescence; at 10 µM; stronger effect = higher value.
Test [12] in a line: growth suppression of beta-catenin knockout HCT116, pilot screen, human colon tumor cells (AID 823;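 active means cell viability at or below a set limit in both duplicate runs, the limit being the all-compound median minus 4 SD, cut at about 23% in these data, passing the limit was not always enough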;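 further: 0% = wells killed by 20 µM Hyamine and 100% = untreated DMSO cell wells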). The note with it: CellTiter-Glo, 60 h, at 10 µM, stronger effect = lower value.
A short description of test [13]: growth suppression of PTEN-deleted HCT116, pilot screen, cell-based, HCT116 clonal line, CellTiter-Glo (AID 824).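 Further: 0% = 20 µM Hyamine control and 100% = vehicle cell control.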 The note with it: 60 h, at 10 µM, stronger effect = lower value.
The nature of test [14]: inhibitors of the yeast RAM network, pilot screen, dse1pr::URA3 reporter, 5-FOA selection (AID 869;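 active means inhibition over a set limit, the all-compound mean plus 3 SD, in both replicate runs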;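 further: 0% = DMSO wells with no growth and 100% = 10 µM 1-NA-PP1 with full growth; RAM network block rescues cells from 5-FOA so hits raise OD615 growth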). The note with it: S. cerevisiae dse1pr::URA3 5-FOA growth, OD615, 2 d; at 10 µM; stronger effect = higher value; strain carries analog-sensitive mutant Cbk1 kinase.
A short description of test [15]: RAM signaling pathway blockade in yeast – S. cerevisiae, Pdr1DBD-CYC8 efflux-inhibited sensitized strain, primary screen (AID 1298;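 active means RAM network inhibition above 8.4% in each of two replicates, 3 SD over the compound average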;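 further: 0% = DMSO untreated cells without growth and 100% = 10 µM 1-NA-PP1 full growth; higher means more yeast growth rescued from 5-FOA killing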). The note with it: S. cerevisiae cbk1-as DSE1-URA3 strain, 5-FOA growth OD615, 2 d; at 50 µM; stronger effect = higher value.
The mark [16] stands for this setting: H69AR cells + 2 uM doxorubicin, measured here: viability with 2 uM doxorubicin, stronger effect = lower value.
Where [17] appears, read: H69AR cells, compound alone cytotoxicity.

Chain of Receptor tyrosine-protein kinase erbB-2 (Homo sapiens) (P04626 whole entry, looked up): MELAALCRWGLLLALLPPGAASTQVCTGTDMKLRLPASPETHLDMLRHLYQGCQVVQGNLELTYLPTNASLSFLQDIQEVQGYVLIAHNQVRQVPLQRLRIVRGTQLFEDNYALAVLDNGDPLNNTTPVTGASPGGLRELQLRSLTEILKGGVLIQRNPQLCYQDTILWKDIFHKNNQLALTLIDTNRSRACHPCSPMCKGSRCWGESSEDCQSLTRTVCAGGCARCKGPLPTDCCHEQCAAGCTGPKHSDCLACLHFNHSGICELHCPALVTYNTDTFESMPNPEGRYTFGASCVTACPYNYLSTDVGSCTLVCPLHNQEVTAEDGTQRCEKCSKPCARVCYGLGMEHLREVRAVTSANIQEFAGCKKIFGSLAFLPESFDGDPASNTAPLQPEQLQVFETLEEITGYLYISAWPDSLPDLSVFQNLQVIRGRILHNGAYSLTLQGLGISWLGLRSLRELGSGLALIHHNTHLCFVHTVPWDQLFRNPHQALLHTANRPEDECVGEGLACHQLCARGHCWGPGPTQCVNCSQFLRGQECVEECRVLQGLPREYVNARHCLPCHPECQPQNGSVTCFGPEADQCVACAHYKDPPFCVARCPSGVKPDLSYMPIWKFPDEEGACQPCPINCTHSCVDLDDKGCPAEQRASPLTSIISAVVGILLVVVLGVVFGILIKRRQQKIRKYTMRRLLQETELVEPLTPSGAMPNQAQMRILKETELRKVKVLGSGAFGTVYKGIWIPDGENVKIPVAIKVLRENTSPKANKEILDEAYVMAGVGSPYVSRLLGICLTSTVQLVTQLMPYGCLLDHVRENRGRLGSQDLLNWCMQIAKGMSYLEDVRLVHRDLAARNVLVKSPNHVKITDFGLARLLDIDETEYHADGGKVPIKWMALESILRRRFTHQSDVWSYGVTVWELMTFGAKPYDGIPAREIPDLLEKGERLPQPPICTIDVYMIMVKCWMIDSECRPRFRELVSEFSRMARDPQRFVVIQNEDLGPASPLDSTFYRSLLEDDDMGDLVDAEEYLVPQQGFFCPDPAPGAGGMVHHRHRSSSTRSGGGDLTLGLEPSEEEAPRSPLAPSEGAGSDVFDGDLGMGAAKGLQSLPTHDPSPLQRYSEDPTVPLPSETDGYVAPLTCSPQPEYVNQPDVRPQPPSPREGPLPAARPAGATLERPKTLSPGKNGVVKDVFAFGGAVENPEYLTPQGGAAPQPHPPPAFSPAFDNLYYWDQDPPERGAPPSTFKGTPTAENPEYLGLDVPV

For orientation: viability means a read-out of living cells in per cent, often relative to untreated cells. The term inhibition denotes the change of the read-out against control, counted positive when it falls. As to `CCOC(=O)N1CCC(N2C(=O)c3ccccc3C2Nc2cc(Cl)c(OC)cc2OC)CC1` (configuration not stated), the viability in test [1] is 92.5%; in test [3], 92.5% (inactive); in [4], 91.6% (inactive); in test [5], 78.2% (inactive); in test [6] (setting [16]), 64.2%; in test [6] (setting [17]) it was 78.2%. The viability is 77.8% (inactive) in test [12] and 76% (inactive) in test [13]. Also, the Her2 level in [2] was 114% (inactive). The differential viability (reversal) in test [6] (H69AR cells + 2 uM doxorubicin) was 14% (inactive). Moreover, the inhibition in [7] was -4.8% (inactive); in [8] it was 0.83% (inactive); in test [14] it was 0.285% (inactive). In addition, the figures for the growth inhibition in [9] and in test [10] were 3.33% (inactive) and 4.05% (inactive), respectively. Further, in [11], the viability increase was -4.45% (inactive). Further, the RAM network inhibition in [15] was 3.54% (inactive).

Turning to `Cc1nnc2n(-c3ccc(Cl)cc3)c(=O)c3c4c(sc3n12)CN(C)CC4`, the viability is 84% in test [1]; 84% (inactive) in test [3]; 103% (inactive) in test [4]; 91.6% (inactive) in test [5]; 103% in test [6] (setting [16]); 91.6% in test [6] (setting [17]). Besides, the figures for the viability in test [12] and in test [13] were 112% (inactive) and 93.1% (inactive), respectively. For the same compound, the Her2 level in test [2] was 98% (inactive). Moreover, the differential viability (reversal) in test [6] (H69AR cells + 2 uM doxorubicin) is -11.4% (inactive). In addition, the inhibition in test [7] was -4.94% (inactive); in [8], -4.1% (inactive); in test [14], 0.945% (inactive). The growth inhibition in test [9] is -4.76% (inactive); in [10], -10.1% (inactive). For the same compound, the viability increase in test [11] is -1.73% (inactive). In addition, the RAM network inhibition in [15] was 2.13% (inactive).

As to `NC(=O)CN1C(=O)C(O)(CC(=O)c2ccccc2O)c2ccccc21` (configuration not stated), the viability is 92.5% in test [1]; 92.5% (inactive) in test [3]; 92.1% (inactive) in test [4]; 91.8% (inactive) in test [5]; 97% in test [6] (setting [16]); 91.8% in test [6] (setting [17]). Moreover, the viability in test [12] is 94.8% (inactive); in [13] it was 93.9% (inactive). Further, in test [2], the Her2 level is 95.5% (inactive). Further, in test [6] (H69AR cells + 2 uM doxorubicin), the differential viability (reversal) was -5.2% (inactive). In addition, the inhibition in test [7] is -2.67% (inactive); in [8], -1.17% (inactive); in test [14], 1.52% (inactive). The growth inhibition was 1.61% (inactive) in test [9] and -10.4% (inactive) in [10]. The viability increase in [11] is -2.93% (inactive). Moreover, in test [15], the RAM network inhibition was 2.98% (inactive).

Turning to `O=C(C1CCCN(S(=O)(=O)c2cccnc2)C1)N1CCn2c1nc1ccccc12` (configuration not stated), the viability in test [1] was 90.5%; in test [3] it was 90.5% (inactive); in test [4], 105% (inactive); in test [5] it was 95.8% (inactive); in test [6] (setting [16]), 86.1%; in [6] (setting [17]), 95.8%. In addition, the viability in test [12] was 101% (inactive); in test [13], 99.3% (inactive). Also, the Her2 level in [2] is 103% (inactive). The differential viability (reversal) in test [6] (H69AR cells + 2 uM doxorubicin) was 9.65% (inactive). Also, the inhibition is 0.51% (inactive) in test [7], -0.33% (inactive) in test [8] and 0.46% (inactive) in test [14]. Besides, the growth inhibition in test [9] is 5.56% (inactive); in [10], 4.04% (inactive). In addition, in [11], the viability increase is 0.72% (inactive). Besides, in test [15], the RAM network inhibition is 1.55% (inactive).

On to `COc1cccc(NC(=O)c2nnn(Cc3ccc(Br)cc3F)c2N)c1`, for which the viability in test [1] was 98%; in [3], 98% (inactive); in test [4], 59.4% (inactive); in test [5], 72% (inactive); in test [6] (setting [16]), 69.2%; in test [6] (setting [17]), 72%. In addition, the viability is 94.5% (inactive) in [12] and 95.7% (inactive) in test [13]. The Her2 level in test [2] is 89% (inactive). Also, in test [6] (H69AR cells + 2 uM doxorubicin), the differential viability (reversal) was 2.77% (inactive). The inhibition in test [7] was -3.33% (inactive); in [8], 2.46% (inactive); in [14], 1.61% (inactive). Moreover, the growth inhibition is -7.21% (inactive) in test [9] and -5.7% (inactive) in [10]. The viability increase in test [11] is -0.51% (inactive). In addition, the RAM network inhibition in [15] was 5.85% (inactive).

Turning to `O=C1c2ccccc2C(Nc2cccnc2)N1Cc1ccccc1Cl` (configuration not stated), the viability in test [1] was 93%; in test [3] it was 93% (inactive); in test [4], 94.9% (inactive); in [5], 86.3% (inactive); in [6] (setting [16]), 102%; in test [6] (setting [17]), 86.3%. In addition, the figures for the viability in test [12] and in test [13] were 102% (inactive) and 99.2% (inactive), respectively. Also, the Her2 level in test [2] was 91% (inactive). In addition, the differential viability (reversal) in [6] (H69AR cells + 2 uM doxorubicin) is -16% (inactive). Also, the inhibition in test [7] was -3.2% (inactive); in [8] it was -3.5% (inactive); in [14] it was 0.17% (inactive). Besides, the growth inhibition in test [9] is -5.58% (inactive); in [10], 10.4% (inactive). Besides, the viability increase in test [11] was -3.57% (inactive). In addition, the RAM network inhibition in test [15] was 0.57% (inactive).
